PubChem BioAssay
Unmarked numbers belong to inactive results. The rule behind the calls is not given here.

Molecular target: Pantothenate synthetase (Mycobacterium tuberculosis (strain ATCC 25618 / H37Rv)) (UniProt P9WIL5)
Assay: Coupled enzyme confirmation of inhibitors against recombinant Mtb PanC (AID 375);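 note: 0% = full reaction with vehicle and 100% = no enzyme background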
Settings: coupled enzyme assay; at 10 µM, hits give high values

Sequence of Pantothenate synthetase (Mycobacterium tuberculosis (strain ATCC 25618 / H37Rv)) (P9WIL5 whole entry, looked up): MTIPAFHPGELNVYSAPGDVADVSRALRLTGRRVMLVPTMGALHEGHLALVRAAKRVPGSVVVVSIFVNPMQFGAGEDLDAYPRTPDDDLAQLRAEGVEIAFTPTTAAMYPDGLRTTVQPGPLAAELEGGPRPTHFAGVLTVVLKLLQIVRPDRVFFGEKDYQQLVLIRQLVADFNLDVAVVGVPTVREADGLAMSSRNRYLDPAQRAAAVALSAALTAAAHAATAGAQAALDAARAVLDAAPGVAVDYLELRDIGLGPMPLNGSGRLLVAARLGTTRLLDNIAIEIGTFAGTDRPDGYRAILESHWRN

Going from `COc1ccc(CNC(=O)c2cc(-c3ccc(OC)c(OC)c3)on2)cc1` to `COc1ccc(CCNC(=O)C2(C)CCC(=O)N2Cc2ccc3c(c2)OCO3)cc1OC` (stereo not given), the inhibition falls from 3% to 1%.

First: Cc1cc(S(=O)(=O)n2cnc3ccccc32)c(C)cc1Cl
Second: CCN(c1c(C)n(C)n(-c2ccccc2)c1=O)S(C)(=O)=O
The inhibition of the first is lower: 0% for the first, 5% for the second.

Going from `O=c1c2[nH]c3ccccc3c2ncn1CCCn1ccnc1` to `CN(Cc1ccccc1)c1nc2c(c(=O)[nH]c(=O)n2C)n1Cc1ccccc1Cl`, the inhibition rises from 0% to 3%.

Compared with `CCCCn1c(NCc2ccccc2O)nc2ccccc21`, `Oc1cccc2ccc(Nc3ccccn3)nc12` is higher in inhibition: 0% for the first, 8% for the second.

First: COC(=O)Nc1nc2ccc(Sc3ccccc3)cc2[nH]1
Second: CCCc1cc(=O)[nH]c(/N=C(\N)Nc2ccccc2)n1
The inhibition of the first is higher: 8% for the first, 6% for the second.

Going from `CCOC(=O)/C(C#N)=C1\Nc2ccccc2N=C1N(CC(C)C)CC(C)C` to `CCCCN(C)C(=O)c1cn(C)c2ccc(S(=O)(=O)N(C)C)cc2c1=O`, the inhibition falls from 6% to 0%.

`O=C(Nc1ccc(Cc2ccncc2)cc1)C1CC1` and `CCOc1cccc(C(=O)N2CCCCC2c2cccnc2)c1` (stereo not given) are the same in inhibition: 0% for the first, 0% for the second.

Compared with `COc1ccc(-n2c(SCC#N)nc3ccccc3c2=O)cc1`, `Cc1nc2cc(-n3ccc(=O)cc3)ccc2n1-c1ccccc1` is higher in inhibition: 1% for the first, 2% for the second.

First: O=C(CCC(=O)OCC(=O)c1ccccc1)NC1CCCCC1
Second: O=C(CSc1n[nH]c(=O)[nH]c1=O)c1ccccc1
The inhibition of the first is higher: 2% for the first, 0% for the second.

First: O=C(c1ccc2nc(N3CCOCC3)sc2c1)N1CCCC1
Second: CCn1c(Cc2ccccc2)nnc1SCC(=O)Nc1ccc(N2CCOCC2)c(Cl)c1
The inhibition of the first is higher: 13% for the first, 6% for the second.

`O=C(O)CCc1ccc(-c2ccc(Br)cc2)n1CC(=O)O` and `Cn1cccc1Cc1nnc(SCC(=O)NCC2CCCO2)n1-c1ccc(F)cc1` (stereo not given) are the same in inhibition: 0% for the first, 0% for the second.

Compared with `CC1=C/C(=C/N(C)c2ccccc2)C(=O)S1`, `CCN(C(=O)c1ccnc(C(C)(C)C)c1)c1ccccc1` is lower in inhibition: 1% for the first, 0% for the second.

Going from `CC(C)c1ccc(-c2nc(N3CCCCC3)[nH]c(=O)c2C#N)cc1` to `Cc1ccc(C(=O)Nc2ccc3c(c2)OCO3)cc1S(=O)(=O)N1CCCC1`, the inhibition falls from 5% to 0%.

`Cc1cc(C)n(-c2nc3sc4c(c3c3nnc(SC(C)C)n23)CC(C)(C)OC4)n1` and `CCOC(=O)Cc1csc(NC(=O)CSc2nnc(C(C)C)n2CC)n1` are the same in inhibition: 0% for the first, 0% for the second.

`NC(N)=NC(=O)c1nc(Cl)c(N)nc1N` and `Cn1c(SCC(=O)N2CCOCC2)nnc1-c1cnccn1` are the same in inhibition: 0% for the first, 0% for the second.

`CCC(=O)N1CCc2cc(Br)cc(S(=O)(=O)N3CCCCCC3)c21` and `CC(C)(C)n1nnnc1C(c1ccccc1)N1CCc2ccccc2C1` (stereo not given) are the same in inhibition: 0% for the first, 0% for the second.

First: O=C1NC2c3ccccc3C(=O)N2c2c1cnn2-c1ccccc1 (stereo not given)
Second: O=C(CSc1ncnc2c1oc1ccccc12)Nc1ccccc1C(F)(F)F
The inhibition of the first is higher: 1% for the first, 0% for the second.

`CCCCN(CC)CCCNC(=O)c1cc2c(=O)n(C)c3ccccc3c2n1C` and `CCCCOC(=O)c1cccc(NC(=O)CC)c1` are the same in inhibition: 0% for the first, 0% for the second.

`COc1cc(C(=O)Nc2ccc(-n3cnnn3)c(C)c2)cc(OC)c1OC` and `COc1cc(NC(=O)Cc2ccccc2OC)cc(OC)c1` are the same in inhibition: 0% for the first, 0% for the second.

First: O=C(Nc1sccc1C(=O)NCc1ccco1)c1cccnc1
Second: COCCn1nnnc1CN(Cc1cccnc1)Cc1cc2cc(OC)ccc2[nH]c1=O
The inhibition of the first is lower: 5% for the first, 6% for the second.
